The text below walks through data of the antibiotic and cytotoxicity screens of Wong et al. (2023).

The whole screen tested about 39,000 compounds, of which about 500 (1.3%) were called active. The list comes from a sample in which actives are over-represented; it also holds similar structures and randomly drawn compounds.

In the assay the test system is S. aureus RN4220. In words: growth inhibition call (relative growth <= 0.2). Conditions: 50 µM.
In the case of `CC(C)(Sc1cc(C(C)(C)C)c(O)c(C(C)(C)C)c1)Sc1cc(C(C)(C)C)c(OCC(=O)O)c(C(C)(C)C)c1`, the growth inhibition call was “active”.

Regarding `COc1ccc2c3c([nH]c2c1)[C@@H](CO)N(C[C@]13CN(CC2CCCCC2)C1)C(=O)Nc1cccc(c1)F`, the growth inhibition call was “inactive”.

In the case of `CN[C@@H]1[C@@H](O[C@H]2O[C@H](CO)[C@@H](N)[C@H](O)[C@H]2O)O[C@H]2C[C@@H](N)[C@H](O[C@H]3[C@H](O)[C@@H](O)[C@H](N)C[C@@H]3N)O[C@@H]2[C@@H]1O`, the growth inhibition call was “inactive”.

For the compound `C[C@@H]1CN([C@@H](C)CO)C(=O)c2cc(NC(=O)Cc3ccccc3)ccc2O[C@@H](C)CCCCO[C@H]1CN(C)C(=O)Nc1cccc2ccccc12`, the growth inhibition call is “inactive”.

Regarding `N[C@@H]1[C@H]2CN(c3nc4c(cc3F)c(=O)c(C(=O)O)cn4-c3ccc(F)cc3F)C[C@@H]12`, the growth inhibition call was “active”.

Take `CC(C)c1onc(-c2c(Cl)cccc2Cl)c1COc1ccc(C=Cc2cccc(C(=O)O)c2)c(Cl)c1`: the growth inhibition call was “inactive”.

As to `C[C@H]1CN([C@@H](C)CO)C(=O)c2cc(NS(C)(=O)=O)ccc2O[C@@H]1CN(C)C(=O)Nc1ccc(F)cc1`, the growth inhibition call was “inactive”.

For `C[C@@H]1CCCCO[C@@H](CN(C)C(=O)Nc2ccc3c(c2)OCO3)[C@H](C)CN([C@@H](C)CO)C(=O)c2cc(NC(=O)Nc3ccccc3)ccc2O1`, the growth inhibition call was “inactive”.

On to `COCCn1c(=NN)[nH]c2ccsc2c1=O`, for which the growth inhibition call was “inactive”.

Consider `C[C@@H]1CCCCO[C@@H](CN(C)Cc2ccc(C(=O)Nc3ccccc3N)cc2)[C@@H](C)CN([C@H](C)CO)C(=O)c2cc(NC(=O)c3ccccc3)ccc2O1`, for which the growth inhibition call was “inactive”.

Take `Cc1noc(C)c1NC(=O)Nc1ccc2c(c1)C(=O)N([C@@H](C)CO)C[C@@H](C)[C@H](CN(C)C(=O)Nc1ccc(C(F)(F)F)cc1)O2`: the growth inhibition call is “inactive”.

Take `O=C(C[C@H]1CC[C@@H]2[C@H](COC[C@@H](O)CN2C(=O)Nc2ccc(Cl)c(Cl)c2)O1)NCc1ccncc1`: the growth inhibition call was “active”.

For the compound `C[C@@H]1CN([C@@H](C)CO)C(=O)c2cccc(NS(C)(=O)=O)c2O[C@@H]1CN(C)C(=O)Nc1ccc2c(c1)OCO2`, the growth inhibition call was “inactive”.

As for `COc1cccc(NC(=O)N2C[C@H](O)COC[C@H]3O[C@@H](CC(=O)NCc4ccccc4F)CC[C@@H]32)c1`, the growth inhibition call was “inactive”.

Consider `C[C@H](CO)N1C[C@H](C)[C@@H](CN(C)C(=O)Nc2cccc(C(F)(F)F)c2)OCc2cnnn2CCCC1=O`, for which the growth inhibition call is “inactive”.

Turning to `COc1cc([C@@H]2c3cc4c(cc3[C@@H](O[C@@H]3O[C@@H]5CO[C@@H](C)O[C@H]5[C@H](O)[C@H]3O)[C@H]3COC(=O)[C@H]23)OCO4)cc(OC)c1O`, the growth inhibition call is “active”.

For `C[C@@H]1CN([C@H](C)CO)S(=O)(=O)c2ccc(C#C[C@@H](C)O)cc2O[C@@H]1CN(C)C(=O)c1ccncc1`, the growth inhibition call was “inactive”.

Turning to `CN(C)CCOc1ccc(C(=C(CCCl)c2ccccc2)c2ccccc2)cc1.O=C(O)CC(O)(CC(=O)O)C(=O)O`, the growth inhibition call is “active”.

For the compound `C[C@H]1CN([C@@H](C)CO)C(=O)c2cccc(NC(=O)Nc3ccc(C(F)(F)F)cc3)c2O[C@@H]1CN(C)C(=O)Nc1ccc(F)cc1`, the growth inhibition call is “inactive”.

For `Cc1ccc(S(=O)(=O)N(C)C[C@@H]2Oc3ccc(NC(=O)NC(C)C)cc3CC(=O)N([C@H](C)CO)C[C@@H]2C)cc1`, the growth inhibition call was “inactive”.

Consider `CO[C@@H](CN(C)C(=O)C1CCOCC1)[C@@H](C)CN(C(=O)Nc1ccc(C(F)(F)F)cc1)[C@H](C)CO`, for which the growth inhibition call is “active”.

As to `CO/N=C(\C(=O)N[C@@H]1C(=O)N2C(C(=O)O)=C(CSC(=O)c3ccco3)CS[C@H]12)c1csc(N)n1`, the growth inhibition call was “active”.

On to `C[C@@H]1CN([C@@H](C)CO)C(=O)Cc2cc(NC(=O)C3CC3)ccc2O[C@@H]1CN(C)C(=O)Nc1ccc2c(c1)OCO2`, for which the growth inhibition call was “inactive”.

With `COc1ccc(S(=O)(=O)Nc2ccc3c(c2)CC(=O)N([C@@H](C)CO)C[C@@H](C)[C@@H](CN(C)C(=O)NC(C)C)O3)cc1`, the growth inhibition call was “inactive”.

Consider `C[C@H](CO)N1C[C@H](C)[C@H](CN(C)C(=O)Nc2ccccc2)OCCCC[C@H](C)Oc2ccc(NC(=O)Nc3ccc(F)cc3)cc2C1=O`, for which the growth inhibition call is “inactive”.

Consider `C[C@@H]1CN([C@H](C)CO)C(=O)c2c(c3ccccc3n2C)-c2ccccc2CO[C@H]1CN(C)S(C)(=O)=O`, for which the growth inhibition call is “inactive”.

For the compound `C[C@@H]1CN([C@H](C)CO)C(=O)c2cc(NC(=O)CCCN(C)C)ccc2O[C@H]1CN(C)C(=O)Nc1ccccc1`, the growth inhibition call is “inactive”.

In the case of `CC=CC1=C(C(=O)O)N2C(=O)C(NC(=O)C(N)c3ccc(O)cc3)C2SC1` (stereo unspecified), the growth inhibition call is “inactive”.

On to `C[C@H]1CN([C@@H](C)CO)C(=O)c2cccc(NC(=O)NC3CCCCC3)c2O[C@H]1CN(C)C(=O)Nc1ccc(C(F)(F)F)cc1`, for which the growth inhibition call was “inactive”.

For the compound `O=C(C[C@H]1CC[C@@H]2[C@H](COC[C@@H](O)CN2C(=O)Nc2cccc(F)c2)O1)NCCCN1CCOCC1`, the growth inhibition call was “inactive”.

For `CCC(=C(CC)c1ccc(O)cc1)c1ccc(O)cc1`, the growth inhibition call was “inactive”.

In the case of `O=C(C[C@@H]1CC[C@H]2[C@@H](COC[C@@H](O)CN2C(=O)Nc2ccc(Cl)cc2)O1)NCCc1ccncc1`, the growth inhibition call is “inactive”.

For the compound `C[C@H]1CN([C@@H](C)CO)C(=O)c2ccccc2-c2ccccc2CO[C@H]1CN(C)Cc1ccccc1C(F)(F)F`, the growth inhibition call is “inactive”.

For the compound `COc1ccc(S(=O)(=O)N(C)C[C@@H]2Oc3c(NC(=O)NC(C)C)cccc3C(=O)N([C@H](C)CO)C[C@H]2C)cc1`, the growth inhibition call is “inactive”.

As to `Cc1noc(C)c1S(=O)(=O)Nc1ccc2c(c1)C(=O)N([C@H](C)CO)C[C@H](C)[C@H](CN(C)S(=O)(=O)c1c(C)noc1C)O2`, the growth inhibition call was “inactive”.

In the case of `C[C@@H]1CN([C@H](C)CO)C(=O)c2cc(-c3ccncc3)cnc2O[C@H]1CN(C)C(=O)Nc1ccc2c(c1)OCO2`, the growth inhibition call was “inactive”.

As for `CC1=C(C(=O)O)N2C(=O)[C@@H](NC(=O)[C@H](N)c3ccccc3)[C@H]2SC1`, the growth inhibition call was “inactive”.

`CON=C1CN(c2nc3c(cc2F)c(=O)c(C(=O)O)cn3C2CC2)CC1CN.CS(=O)(=O)O` (stereo unspecified): the growth inhibition call is “active”.

As for `COc1cc2nc(N3CCCN(Cc4ccccc4)CC3)nc(NC3CCN(Cc4ccccc4)CC3)c2cc1OC`, the growth inhibition call is “inactive”.

`CC(C)NC(=O)Nc1ccc2c(c1)C(=O)N([C@H](C)CO)C[C@H](C)[C@@H](CN(C)C(=O)Nc1ccc(F)cc1)OCCCC[C@H](C)O2`: the growth inhibition call was “inactive”.

With `O=C1CCNc2cc3ccccc3cc21`, the growth inhibition call is “active”.

`C[C@@H]1CCCCO[C@@H](CN(C)C(=O)CCCN(C)C)[C@H](C)CN([C@@H](C)CO)C(=O)c2cc(NC(=O)Nc3ccc(F)cc3)ccc2O1`: the growth inhibition call is “inactive”.

On to `O=C(C[C@@H]1CC[C@H]2[C@@H](COC[C@H](O)CN2C(=O)Nc2cccc(Cl)c2)O1)NCc1ccccc1F`, for which the growth inhibition call is “active”.

With `C[C@@H]1CCCCO[C@@H](CN(C)C(=O)NC2CCCCC2)[C@H](C)CN([C@H](C)CO)C(=O)c2cc(NS(=O)(=O)c3cccs3)ccc2O1`, the growth inhibition call was “inactive”.

Turning to `C[C@@H]1CN([C@H](C)CO)C(=O)c2cccc(NS(=O)(=O)c3ccccc3)c2O[C@H]1CN(C)C(=O)Nc1cccc2ccccc12`, the growth inhibition call is “inactive”.

Take `C/C=C/c1ccc2c(c1)O[C@H](CN(C)Cc1ccc(C(=O)O)cc1)[C@@H](C)CN([C@H](C)CO)S2(=O)=O`: the growth inhibition call is “inactive”.
